TbPYK inhibitor: qHTS of Trypanosoma Brucei Inhibitors; TbPYK enzyme, Kinase-Glo Plus ATP luminescence, 45 min; Potency, µM (series often up to 76.8 µM), for the others: top-dose activity, negative = inhibition, usual class: inhibitors; 0.12% of 410,000 active; AID 624173, 2012; also: nearly all actives have a fitted effect of over 50% in size
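In this concentration-response screen, enzyme-free wells defined baseline while DMSO plates tracked drift. Each reaction combined TbPYK, substrate, compound and 130 uM ADP for 45 min at room temperature. Kinase-Glo Plus luminescence gave the signal.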
Giardia FBPA inh-1: qHTS Assay for Inhibitors of Fructose-1,6-bisphosphate Aldolase from Giardia Lamblia. A8B2U2. purified Giardia FBPA. Potency, µM (doses to about 59.6 µM), for the others: at the highest dose activity, negative = inhibition, hits mostly inhibitors. 0.71% of 290,000 active. AID 2451, 2010; also: nearly all actives have a fitted effect of over 55% in size
Target sequence (A8B2U2 whole entry, looked up): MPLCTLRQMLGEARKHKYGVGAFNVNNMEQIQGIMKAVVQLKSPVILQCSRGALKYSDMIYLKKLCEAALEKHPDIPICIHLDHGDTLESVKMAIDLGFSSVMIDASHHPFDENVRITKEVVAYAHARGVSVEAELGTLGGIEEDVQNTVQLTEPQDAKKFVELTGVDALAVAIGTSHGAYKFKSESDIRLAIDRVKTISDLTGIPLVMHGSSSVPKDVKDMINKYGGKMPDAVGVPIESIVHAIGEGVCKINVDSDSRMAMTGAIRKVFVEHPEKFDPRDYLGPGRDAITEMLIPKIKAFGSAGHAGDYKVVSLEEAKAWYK
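Giardia FBPA (40 nM reagent) was preincubated 10 min at RT with compound (up to 57.5 uM final), then substrate plus GAPDH/TPI/NAD/arsenate coupling system with diaphorase/resazurin was added; resorufin fluorescence (525/598 nm) was read after 20 min.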
LmPK inh: qHTS Assay for Inhibitors of Leishmania Mexicana Pyruvate Kinase (LmPK); Q27686; purified LmPK, Kinase-Glo ATP luminescence, 1 h; Potency, µM (top dose mostly 57.5 µM), without a hit: at the highest dose activity change, negative = inhibition, actives largely listed as inhibitors; 0.37% of 290,000 active
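ATP generated from ADP (0.1 mM) and PEP (0.5 mM) by 0.1 nM LmPK over 1 h at room temperature (pH 7.2 imidazole buffer) was detected by coupled luciferase luminescence. Values were normalized to uninhibited and no-enzyme wells.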
RE007 growth inh: qHTS Assay for Inhibitors of the HIV-1 protein Vpr; S. pombe RE007 Vpr strain, BacTiter-Glo ATP luminescence, 24 h; Potency, µM (series often up to 92.2 µM), without a hit: at the highest dose activity change, negative = less growth, hits mostly inhibitors; 0.21% of 360,000 active; AID 651644, 2012; active = well fitted falling curve with a large enough effect; inconclusive = small, poorly fitted or top-dose-only effect; inactive = no such curve, though single readings can be large or run the other way; also: nearly all actives have a fitted effect of over 50% in size
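Fission yeast strain RE007, carrying one chromosomally integrated HIV-1 vpr copy, was seeded at OD 0.01 in PMG+AL medium with 23 nL pinned compound. After 24 h at 30 °C and 99% humidity, viability was read by BacTiter-Glo luminescence.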
Giardia growth: qHTS Assay for Inhibitors of Fructose-1,6-bisphosphate Aldolase from Giardia Lamblia: Giardia lamblia growth inhibition; Potency, µM (titrated, usually from 57.5 µM), inactives show top-dose activity change, negative = inhibition, usual class: inhibitors; shares compounds with Giardia FBPA inh-1; 5% of 1,500 active; Giardia lamblia trophozoite growth inhibition;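 also: trophozoites exposed to compound for 48 h at 37 °C; nearly all actives have a fitted effect of over 70% in size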
Mammalian tox: qHTS Assay for Inhibitors of Fructose-1,6-bisphosphate Aldolase from Giardia Lamblia: Mammalian cellular toxicity | shares compounds with Giardia FBPA inh-1 | mammalian cell viability counter-screen, qHTS | Potency, µM (highest dose often 57.5 µM), for inactives: at the highest dose viability change, negative = toxicity, hits mostly inhibitors | 4% of 1,500 active | AID 2786, 2010;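 also: Chinese hamster ovary cells used as mammalian cytotoxicity surrogate; viability measured as cellular ATP by luminescence; compound exposure lasted 48 h before reading; nearly all actives have a fitted effect of over 60% in size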
Giardia FBPA inh-2: qHTS Assay for Inhibitors of Fructose-1,6-bisphosphate Aldolase from Giardia Lamblia: Primary screen confirmation | AID 2787, 2010 | Potency, µM (top dose mostly 57.5 µM), without a hit: at the highest dose activity change, negative = inhibition, usual class: inhibitors | shares compounds with Giardia FBPA inh-1 | purified Giardia aldolase enzyme activity, qHTS | 5% of 1,500 active; also: nearly all actives have a fitted effect of over 45% in size
Rabbit aldolase: qHTS Assay for Inhibitors of Fructose-1,6-bisphosphate Aldolase from Giardia Lamblia: Rabbit FBPA Selectivity; 4% of 1,500 active; Potency, µM (titrated, usually from 57.5 µM), without a hit: at the top dose activity, negative = inhibition, actives largely listed as inhibitors; Rabbit muscle FBPA enzyme inhibition, selectivity counter-screen; shares compounds with Giardia FBPA inh-1; also: nearly all actives have a fitted effect of over 60% in size
Target sequence (P00883 whole entry, looked up): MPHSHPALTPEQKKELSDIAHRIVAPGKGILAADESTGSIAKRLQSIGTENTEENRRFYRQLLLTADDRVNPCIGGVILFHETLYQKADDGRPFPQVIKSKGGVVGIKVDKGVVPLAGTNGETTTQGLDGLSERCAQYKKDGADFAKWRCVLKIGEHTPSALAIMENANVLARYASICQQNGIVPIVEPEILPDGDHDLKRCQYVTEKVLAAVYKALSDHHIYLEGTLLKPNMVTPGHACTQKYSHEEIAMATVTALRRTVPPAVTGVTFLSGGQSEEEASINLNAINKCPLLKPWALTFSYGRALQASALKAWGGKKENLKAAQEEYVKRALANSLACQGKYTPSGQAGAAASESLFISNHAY
GAPDH coupling: qHTS Assay for Inhibitors of Fructose-1,6-bisphosphate Aldolase from Giardia Lamblia: Coupling assay counterscreen confirmation; shares compounds with Giardia FBPA inh-1; GAPDH coupling enzyme counterscreen, biochemical, qHTS; Potency, µM (titrated, usually from 57.5 µM), without a hit: at the highest dose activity change, negative = inhibition, hits mostly inhibitors; 6% of 1,500 active; AID 2795, 2010; also: nearly all actives have a fitted effect of over 55% in size
* marks the source's active call; other numbers are inactive results; ? = inconclusive; . = not tested or not shown; [ ] = another dose, or the depositor's remark. An excerpt weighted towards active compounds, which were near 0.95% of everything screened. Unless noted, calls follow the shape of the dose curve; as a rule, active = well fitted curve in the direction sought with a large enough effect; inconclusive = small, poorly fitted or top-dose-only effect, or another doubt; inactive = no such curve, though single readings can be large; an effect the other way counts as inactive or inconclusive. % is scaled to controls: 0 for no effect and ±100 for the full control effect; potency is read from the fitted curve at half-maximal effect.

SMILES	TbPYK inhibitor	Giardia FBPA inh-1	LmPK inh	RE007 growth inh	Giardia growth	Mammalian tox	Giardia FBPA inh-2	Rabbit aldolase	GAPDH coupling
COC(=O)c1c(-c2ccc(OC)c(OC)c2)csc1N	12.1%	17.7µM*	3.9%	-11.0%	-29.7%	-12.6%	?	-13.3%	-11.7%
COc1ccc(/C=C/C(=O)NC(=S)N2C[C@H]3C[C@H](C2)c2cccc(=O)n2C3)cc1OC	2.9%	7.94µM*	2.4%	11.0%	?	1.4%	4.6%	-0.2%	17.0%
CN(C)C(=S)SSC(=S)N(C)C	4.47µM*	39.8µM*	0.9%	3.16µM*	14.1µM*	4.47µM*	?	?	39.8µM*
CC(C)CC1N=C2c3ccccc3N=C(SCC(=O)NCCc3ccc(Cl)cc3)N2C1=O (stereo not given)	1.7%	.	.	.	.	.	.	.	.
COc1cc(N=c2ssnc2Cl)cc(OC)c1	28.2µM*	15.8µM*	-21.7%	?	-3.3%[10.4 µM]	-9.2%	-2.8%	-11.2%	16.3%
Cc1nc(-c2ccccc2)sc1-c1ccc(SCC(=O)NCc2ccc(F)cc2)nn1	-1.3%	.	.	.	.	.	.	.	.
COc1cccc(C(=O)NC(=S)Nc2ccccc2N2CCCCC2)c1	-11.8%	15.8µM*	-7.1%	-10.7%	?	-21.9%	-3.0%	-2.1%	7.0%
O=c1c(=O)n(O)c2ccccc2n1O	-11.3%	17.7µM*	0.4%	-5.2%	?	-7.0%	-18.2%	-15.6%	-7.6%
COc1cccc(COCC(O)Cn2cnc3cc(C)c(C)cc32)c1 (stereo not given)	22.5%	19.9µM*	-3.0%	9.0%	0.5%[10.4 µM]	10.4%	-2.9%	-7.7%	-8.3%
CC(NC(CCc1ccccc1)C(=O)O)C(=O)N1CCCC1C(=O)O (stereo not given)	-6.6%	.	.	.	.	.	.	.	.
Cc1cc(=O)c2c(O)c3c(O)cc(=O)c4c3c3c(cc(O)c1c23)C(C)(C)C=4O	1.2%	-2.6%	.	.	.	.	.	.	.
Cc1ccc(NC(=O)CSc2nc3nc(C)c(Br)cc3[nH]2)cc1F	1.9%	17.8µM*	11.9%	-17.2%	?	6.0%	5.6%	6.0%	17.2%
Cn1ncc(N=Cc2ccccc2)c1C(N)=O	-0.6%	-25.3%	4.4%	1.7%	.	.	.	.	.
CCOc1ccc(C(=O)c2cn(Cc3ccccc3)c3c(F)cc(F)cc3c2=O)cc1	-2.2%	.	.	.	.	.	.	.	.
N#Cc1cccc(N=c2ssnc2Cl)c1	17.8µM*	19.9µM*	-23.3%	-24.3%	?	1.6%	-10.5%	?	12.9%
COc1cc(OC)cc(C(=O)NC(=S)N2C[C@H]3C[C@H](C2)c2cccc(=O)n2C3)c1	-9.0%	11.2µM*	-0.6%	-0.7%	17.5%	11.7%	6.2%	-2.0%	12.9%
CC1=C(C)C(=O)N(c2ccccn2)C1=O	-6.5%	-9.0%	-0.6%	19.0%	.	.	.	.	.
COc1ccc2c3c1OC1C(O)C=CC4[C@@H](C2)NCC[C@]314 (stereo not given in full)	-4.5%[157 µM]	.	.	.	.	.	.	.	.
Cc1ccc(-c2nc(N=Nc3ccc(O)cc3)n[nH]2)cc1	6.9%	-10.3%	-2.2%	2.4%	.	.	.	.	.
Cc1cccc(Cc2cnc(N3C(=N)SC(C)C3=O)s2)c1 (stereo not given)	0.5%	12.6µM*	10.6%	?	12.6µM*	7.9%	6.9%	1.4%	4.0%
CC(C)C(C(=O)O)N1C(=O)/C(=C/c2ccc(Br)cc2)SC1=S (stereo not given)	.	6.7%	.	.	.	.	.	.	.
COc1ccccc1OCC#CCNC1CCCCC1C (stereo not given)	-8.2%	1.58µM*	0.5%	-19.3%	22.0%[38.3 µM]	12.2%	2.5%	16.7%	3.3%
Cc1ccc(C(=O)Nc2ccc(S(=O)(=O)Nc3ncccn3)cc2)cc1[N+](=O)[O-]	3.7%	25.1µM*	-4.0%	3.0%	-13.7%[10.4 µM]	3.5%	-7.0%	7.2%	-17.0%
Cc1ccc(-c2cc(C(=O)Nc3cccnc3)c3ccccc3n2)o1	?	-11.8%	-8.7%	1.2%	.	.	.	.	.
Cn1c(-c2ccc(C(C)(C)C)cc2)n[nH]c1=S	?	3.2%	-22.6%	-22.3%	.	.	.	.	.
c1cc2c(cc1-c1csc(NNC3=NCCCCC3)n1)OCCO2	-28.9%	14.1µM*	-25.4%	?	-8.7%[10.4 µM]	-23.2%	3.7%	4.5%	22.5%
COn1c(=O)c(=O)n(O)c2ccccc21	-5.1%	-15.6%	9.9%	-1.4%	.	.	.	.	.
COc1cc(C(=O)NC(=S)N2C[C@H]3C[C@H](C2)c2cccc(=O)n2C3)cc(OC)c1OC	-7.1%	11.2µM*	-3.2%	-12.4%	10.9%[10.4 µM]	17.3%	3.4%	9.9%	9.4%
C[C@H]1C[C@@H]2[C@H]([C@@H](O)C[C@@]3(C)[C@H]2CC[C@]3(O)C(=O)COC(=O)CCC(=O)O)[C@@]2(C)C=CC(=O)C=C12	5.3%	.	.	.	.	.	.	.	.
COc1ccccc1NC(=O)/C(C#N)=C/c1cccnc1	-1.1%	-10.2%	1.4%	-11.4%	.	.	.	.	.

Compound activity from PubChem BioAssay.
